Data: PubChem BioAssay (Tox21)
A number with no mark means an inactive call. Results filed as inconclusive are left out. The source made the active and inactive calls. Unless noted, the call rests on the fitted dose curve; in most records, active means well fitted curve in the direction sought with a large enough effect in the repeat runs; inconclusive means weak or mixed curves; inactive means flat fitted curve, though single readings scatter.

tested on: not listed separately; assay: qHTS assay to test for compound auto fluorescence at 460 nm (blue) in HepG2 cell free culture (AID 720685); conditions: Cell-free culture medium, blue autofluorescence 405/460 nm; series mostly up to 91.3 µM; fluorescence, % of fluorescent control: at the top concentration
Outline: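 Cell-free plates of MEM plus 10% FBS received 23 nL compound or DMSO vehicle; blue-channel (405/460 nm) intensity scored against triamterene as reference fluorophore.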
On the % scale 0 is the no-effect control and ±100 the full control effect; tags describe the fitted curve by direction and shape or compound fluorescence and quenching.

SMILES	fluorescence, % of fluorescent control
O=C1[C@H](CC[C@H](O)c2ccc(F)cc2)[C@@H](c2ccc(O)cc2)N1c1ccc(F)cc1	-0.0105% [at 46 µM]
CC(C)(C)C(=O)OCOP(=O)(COCCn1cnc2c(N)ncnc21)OCOC(=O)C(C)(C)C	0.0009% [at 46 µM]
CC(=O)CC(=O)c1ccccc1	0.0254%
CCCCCCc1ccc(N)cc1	0.272%
CC(=O)[C@@]1(O)CC[C@H]2[C@@H]3C[C@H](C)C4=CC(=O)CC[C@]4(C)[C@H]3CC[C@@]21C	-0.0378% [at 46 µM]

tested on: not listed separately; assay: qHTS assay to test for compound auto fluorescence at 535 nm (green) in HepG2 cell free culture (AID 720686); conditions: Cell-free medium, green autofluorescence 485/535 nm; series mostly up to 91.3 µM; fluorescence, % of fluorescein control: at the top concentration

SMILES	fluorescence, % of fluorescein control	outcome
CC1CCc2cc(F)cc3c(=O)c(C(=O)O)cn1c23 (stereo not given)	-0.0517% [at 46 µM]	–
CC1=CCC(C(C)C)C=C1 (stereo not given)	-0.174%	–
CC(=O)c1ccc2c(c1)[C@H](NC(=O)c1ccc(F)cc1)[C@@H](O)C(C)(C)O2	-0.0244%	–
C=C(C)C(=O)OC(C)C	-0.0792%	–
CC(C)c1ccccc1C(C)C	0.0854%	–
CCOc1cc(OCC)c(C(=O)CCC(=O)O)cc1OCC	0.0323% [at 46 µM]	–
CC(C)(C)C1CCCCC1O (stereo not given)	-0.104%	–
CCC(=O)OC(C)(C)C1CC=C(C)CC1 (stereo not given)	0.0045%	–
CCCOc1ccc2nc(NC(=O)OC)[nH]c2c1	-0.0616% [at 46 µM]	–
COCCOCCOCCOCCOC	0.0261%	–
CC(=O)Nc1ccc(/C=N/NC(N)=S)cc1	–	inactive
N=C(N=C(N)N)N1CCOCC1	-0.0914% [at 18.6 µM]	–
CCCCCCCCCO	0.0479%	–
CC[C@H](C)[C@H](N)C(=O)O	-0.043% [at 46 µM]	–
Cc1cc(NC(=O)C(=O)O)cc(C)c1Oc1ccc(O)c2c1CCC2	-0.0718%	–
O=C(C(=O)c1ccc(Br)cc1)c1ccc(Br)cc1	-0.0449% [at 18.6 µM]	–

SMILES	fluorescence, % of fluorescein control	outcome
CC(C)=CCCC(C)CC=O (stereo not given)	-0.0094%	–
COCCO	0.0408%	–
O=C=NC1CCC(CC2CCC(N=C=O)CC2)CC1 (stereo not given)	0.0103%	–
CC(C)c1cccc(C(C)C)c1NC(=O)NS(=O)(=O)c1cc(C(C)(C)O)co1	0.0385%	–
N#Cc1cc2ccccc2c2ccccc12	-0.0432%	–
Nc1nc(N)c2nc(CNc3ccc(C(=O)N[C@@H](CCC(=O)O)C(=O)O)cc3)cnc2n1	–	inactive
CCCCCc1ccc(N)cc1	-0.0795%	–
Cc1cccc(OCCOc2cccc(C)c2)c1	0.0457% [at 95.7 µM]	–
Cc1ccc(C(=O)C(C)CN2CCCCC2)cc1 (stereo not given)	–	inactive
N#Cc1c(F)cccc1F	-0.0244%	–
Nc1cnn([C@@H]2O[C@H](CO)[C@@H](O)[C@H]2O)c(=O)n1	-0.158%	–
CC[C@H](C)[C@@H](C(=O)O)n1sc2ccccc2c1=O	0.0181%	–
O=C1[C@H](CC[C@H](O)c2ccc(F)cc2)[C@@H](c2ccc(O)cc2)N1c1ccc(F)cc1	-0.0249% [at 46 µM]	–
CC(C)(C)C(=O)OCOP(=O)(COCCn1cnc2c(N)ncnc21)OCOC(=O)C(C)(C)C	0.11% [at 46 µM]	–
CCCCCCc1ccc(N)cc1	-0.0341%	–
CC(=O)[C@@]1(O)CC[C@H]2[C@@H]3C[C@H](C)C4=CC(=O)CC[C@]4(C)[C@H]3CC[C@@]21C	0.257% [at 46 µM]	–

tested on: not listed separately; assay: qHTS assay to test for compound auto fluorescence at 460 nm (blue) in HepG2 cells (AID 720687); conditions: autofluorescence 405/460 nm, 1 h; series mostly up to 91.3 µM; fluorescence, % of fluorescent control: at the top concentration; further: potency means the concentration at half of the fitted maximal effect
Outline: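 HepG2 cells in MEM with 10% FBS, attached overnight at 37 C, were exposed to compound or DMSO for 1 hr at 37 C, 5% CO2. Blue fluorescence was read at 405/460 nm, with triamterene as reference fluorophore.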

SMILES	fluorescence, % of fluorescent control	Potency
CC1CCc2cc(F)cc3c(=O)c(C(=O)O)cn1c23 (stereo not given)	-0.0704% [at 46 µM]	–
CC1=CCC(C(C)C)C=C1 (stereo not given)	-0.0491%	–
C=C(C)C(=O)OC(C)C	0.226%	–
CC(C)c1ccccc1C(C)C	-0.0057%	–
CCOc1cc(OCC)c(C(=O)CCC(=O)O)cc1OCC	-0.0292% [at 46 µM]	–
CC(C)CCCC(C)CCO (stereo not given)	-0.397%	–
CC(C)(C)C1CCCCC1O (stereo not given)	-0.0127%	–
CCC(=O)OC(C)(C)C1CC=C(C)CC1 (stereo not given)	0.0307%	–
Cc1ncsc1CCO	-0.267%	–
COCCOCCOCCOCCOC	-0.0097%	–
COc1ccc(C(C)=O)cc1	-0.387% [at 95.7 µM]	–
CC[C@H](C)[C@H](N)C(=O)O	-0.002% [at 46 µM]	–
Cc1cc(NC(=O)C(=O)O)cc(C)c1Oc1ccc(O)c2c1CCC2	0.0142%	–
O=C(C(=O)c1ccc(Br)cc1)c1ccc(Br)cc1	0.0185% [at 18.6 µM]	–
C#CCOC(=O)[C@@H](C)Oc1ccc(Oc2ncc(Cl)cc2F)cc1	0.0008%	–
CC(C)=CCCC(C)CC=O (stereo not given)	0.246%	–
COCCO	-0.017%	–
N#Cc1cc2ccccc2c2ccccc12	-0.0493%	–
Nc1nc(N)c2nc(CNc3ccc(C(=O)N[C@@H](CCC(=O)O)C(=O)O)cc3)cnc2n1	–	39.8 µM [fluorescent] (active)
C1=Cc2ccccc2C1	0.179%	–
CCCCCc1ccc(N)cc1	0.0915%	–
Cc1cccc(OCCOc2cccc(C)c2)c1	-0.137% [at 95.7 µM]	–
Cc1ccc(C(=O)C(C)CN2CCCCC2)cc1 (stereo not given)	–	inactive
N#Cc1c(F)cccc1F	-0.0686%	–
O=C1[C@H](CC[C@H](O)c2ccc(F)cc2)[C@@H](c2ccc(O)cc2)N1c1ccc(F)cc1	-0.0467% [at 46 µM]	–
CC(C)(C)C(=O)OCOP(=O)(COCCn1cnc2c(N)ncnc21)OCOC(=O)C(C)(C)C	-0.0159% [at 46 µM]	–
CC(=O)[C@@]1(O)CC[C@H]2[C@@H]3C[C@H](C)C4=CC(=O)CC[C@]4(C)[C@H]3CC[C@@]21C	0.193% [at 46 µM]	–

molecular target: Glucocorticoid receptor (Homo sapiens) (UniProt P04150); assay: qHTS assay to identify small molecule agonists of the glucocorticoid receptor (GR) signaling pathway (AID 720691; active means well fitted activation curve with a large enough effect in the signal ratio in the repeat runs, not every such curve was filed as active; the % refers to the signal ratio; further: potency means the concentration at half of the fitted maximal effect); conditions: GR-bla HeLa, beta-lactamase reporter ratio, 18 h; series mostly up to 62.4 µM; activation: at the top concentration
Outline: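 HeLa GR-bla reporter line; cells pre-incubated 4 h, compound in DMSO 18 h at 37 C; LiveBLAzer B/G FRET substrate 2 h RT; fluorescence intensity read-out.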

Glucocorticoid receptor (Homo sapiens), sequence (P04150 whole entry, looked up): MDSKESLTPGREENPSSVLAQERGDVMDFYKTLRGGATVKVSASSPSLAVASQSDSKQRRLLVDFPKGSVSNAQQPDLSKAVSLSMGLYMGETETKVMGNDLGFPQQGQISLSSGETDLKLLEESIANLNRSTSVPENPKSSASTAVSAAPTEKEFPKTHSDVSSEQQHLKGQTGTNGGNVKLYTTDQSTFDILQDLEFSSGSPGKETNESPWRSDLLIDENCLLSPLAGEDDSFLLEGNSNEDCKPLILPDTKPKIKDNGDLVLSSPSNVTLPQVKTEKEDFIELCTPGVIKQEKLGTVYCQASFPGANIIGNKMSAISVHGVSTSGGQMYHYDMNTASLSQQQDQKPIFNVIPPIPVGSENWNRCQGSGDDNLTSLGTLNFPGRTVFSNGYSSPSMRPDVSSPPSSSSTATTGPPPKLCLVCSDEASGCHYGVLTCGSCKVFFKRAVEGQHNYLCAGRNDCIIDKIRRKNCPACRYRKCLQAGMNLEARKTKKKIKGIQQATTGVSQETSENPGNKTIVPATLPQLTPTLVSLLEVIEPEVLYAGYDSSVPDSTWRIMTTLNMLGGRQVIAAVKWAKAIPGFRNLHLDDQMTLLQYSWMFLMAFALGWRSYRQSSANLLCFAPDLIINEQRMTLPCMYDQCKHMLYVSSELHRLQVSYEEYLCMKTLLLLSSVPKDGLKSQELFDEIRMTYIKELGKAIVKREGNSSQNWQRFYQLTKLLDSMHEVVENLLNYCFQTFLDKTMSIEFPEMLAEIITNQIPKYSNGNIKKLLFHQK

SMILES	activation	Potency
CC1CCc2cc(F)cc3c(=O)c(C(=O)O)cn1c23 (stereo not given)	0.674%	–
CC(=O)c1ccc2c(c1)[C@H](NC(=O)c1ccc(F)cc1)[C@@H](O)C(C)(C)O2	0.296%	–
CC(C)c1ccccc1C(C)C	-5.88%	–
CCOc1cc(OCC)c(C(=O)CCC(=O)O)cc1OCC	0.489%	–
CC(C)CCCC(C)CCO (stereo not given)	1.24%	–
CC(C)(C)C1CCCCC1O (stereo not given)	-3.43%	–
COCCOCCOCCOCCOC	-3%	–
N=C(N=C(N)N)N1CCOCC1	2.09% [at 29.2 µM]	–
CCCCCCCCCO	0.794%	–
CC[C@H](C)[C@H](N)C(=O)O	-0.838%	–
Cc1cc(NC(=O)C(=O)O)cc(C)c1Oc1ccc(O)c2c1CCC2	-0.17%	–
O=C(C(=O)c1ccc(Br)cc1)c1ccc(Br)cc1	-0.92% [at 29.2 µM]	–
C#CCOC(=O)[C@@H](C)Oc1ccc(Oc2ncc(Cl)cc2F)cc1	-0.0882%	–
CC(C)=CCCC(C)CC=O (stereo not given)	-0.9%	–
COCCO	-0.97%	–
O=C=NC1CCC(CC2CCC(N=C=O)CC2)CC1 (stereo not given)	-6.62%	–
CC(C)c1cccc(C(C)C)c1NC(=O)NS(=O)(=O)c1cc(C(C)(C)O)co1	-2.49%	–
N#Cc1cc2ccccc2c2ccccc12	-2.34% [at 79.2 µM]	–
Nc1nc(N)c2nc(CNc3ccc(C(=O)N[C@@H](CCC(=O)O)C(=O)O)cc3)cnc2n1	0.0643%	–
Cc1cccc(OCCOc2cccc(C)c2)c1	4.6% [at 79.2 µM]	–
N#Cc1c(F)cccc1F	-0.07%	–
CC[C@H](C)[C@@H](C(=O)O)n1sc2ccccc2c1=O	2.35%	–
CC(C)(C)C(=O)OCOP(=O)(COCCn1cnc2c(N)ncnc21)OCOC(=O)C(C)(C)C	0.989%	–
CC(=O)CC(=O)c1ccccc1	-2.03% [at 79.2 µM]	–
CCCCCCc1ccc(N)cc1	-2.6%	–
CC(=O)[C@@]1(O)CC[C@H]2[C@@H]3C[C@H](C)C4=CC(=O)CC[C@]4(C)[C@H]3CC[C@@]21C	–	0.0849 µM (active)
